Results from PubChem BioAssay AID977606 (Broad Institute, 2014).
The whole screen tested about 1,500 compounds, of which about 430 (29%) were called active. These entries were drawn from the full list. Potency and affinity values are given separately. Values without a mark were called inactive. The rule behind the calls is not given here.

test: glucose-independent GLuc insulin release activation – cell-based, INS-1E, Gaussia luciferase, luminescence, cherry-pick, counter-screen for glucose-dependent insulin secretion activators, dose response (AID 977606); conditions: INS-1E Gaussia luciferase insulin secretion, no glucose, 100% = twice neutral-control luminescence; series mostly up to 35 µM; activation: at the top concentration;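 note: 0% = median of neutral control wells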

Question: With `O=C1CC(=O)Nc2cc(S(=O)(=O)NCc3cccs3)ccc2N1` as the compound, how does the “activation” value read?
Answer: -3.25%

Question: Which “activation” value does the source give for `O=C1CSC(c2cccc(O)c2)N1Cc1ccccc1` (configuration not stated) here?
Answer: -0.893%

Question: Which “activation” value does the source give for `CC(C)Cc1nc2oc3c(NCc4cccnc4)ncnc3c2c2c1CCC2` here?
Answer: -15%

Question: With `CCOC(=O)C1CCCN(C(=O)c2ccccc2OC(F)(F)F)CC1` (configuration not stated) as the compound, how does the “activation” value read?
Answer: 1.8%

Question: With `CN(C)N1C(N)=C(C#N)C(c2ccc(F)cc2)C2=C1CCCC2=O` (configuration not stated) as the compound, how does the “activation” value read?
Answer: 7.12%

Question: With `O=C(O)c1ccc(-n2nc(-c3ccccc3)c3ccccc3c2=O)cc1` as the compound, how does the “activation” value read?
Answer: -3.75%

Question: Which “activation” value does the source give for `O=c1c2ccccc2c(-c2ccccc2)nn1-c1ccccn1` here?
Answer: -6.35%

Question: Which “activation” value does the source give for `Cc1ccccc1SC1CCN(C(=O)C2CCC(=O)N(C3CC3)C2)CC1` (configuration not stated) here?
Answer: 0.358%

Question: With `COc1ccc(CCNC(=O)C(=O)c2c(C)n(C)c3ccccc23)cc1OC` as the compound, how does the “activation” value read?
Answer: -5.15%

Question: Which outcome does the source give for `CCc1nc(N)nc(N)c1-c1ccc(Cl)c(N=[N+]=[N-])c1` here?
Answer: inactive

Question: For `COc1ccc(C(C)=O)cc1CSCc1cc(C(C)=O)ccc1OC`, which “activation” value is on record?
Answer: 0.399%

Question: For `CN(C)CCCN(C(=O)CCOc1ccccc1)c1nc2c(F)cccc2s1`, which “activation” value is on record?
Answer: 22.9%

Question: With `COc1ccc(CCNC(=O)CCn2c(=O)c3cccn3c3cccnc32)cc1OC` as the compound, how does the “activation” value read?
Answer: -8.89%

Question: Which “activation” value does the source give for `COc1ccc(C2=NN(C(=O)c3ccco3)C(c3cccs3)C2)cc1OC` (configuration not stated) here?
Answer: 2.94%

Question: For `CC(=O)N1CCN(c2nnc(-c3ccccc3)c3ccccc23)CC1`, which “activation” value is on record?
Answer: -7.28%

Question: Which “activation” value does the source give for `COc1ccc(-c2cnnn2-c2ccc(N)cc2)cc1OC` here?
Answer: 14.5%

Question: With `CCOC(=O)c1nc2nc(-c3cccs3)cc(C(F)(F)F)n2n1` as the compound, how does the “activation” value read?
Answer: -2.27%

Question: For `CCOC(=O)c1cc(-c2ccncc2)nc2c1c(C)nn2-c1ccccn1`, which “activation” value is on record?
Answer: -12.8%

Question: Which “activation” value does the source give for `CCN(CC)C(=O)C1(P(=O)(c2ccccc2)c2ccccc2)CCC1` here?
Answer: 3.86%

Question: With `CCCNC(=O)C1(C)CCCN(Cc2cccn2C)C1` (configuration not stated) as the compound, how does the “activation” value read?
Answer: 2.12%

Question: For `CC(C)(C)c1ccc(S(=O)(=O)N2CC(C(=O)O)Oc3ccc(Cl)cc32)cc1` (configuration not stated), which “activation” value is on record?
Answer: -17.2%

Question: For `N#CCCCc1cc2ccccc2cn1`, which “activation” value is on record?
Answer: -1.65%

Question: With `Cc1cc(Br)c2c(c1)C1(OCCO1)C(=O)N2` as the compound, how does the “activation” value read?
Answer: -15.4%

Question: For `CCCc1c(C)c2ccc(OCC(C)=O)cc2oc1=O`, which “activation” value is on record?
Answer: 31.2%

Question: For `CNc1nc(-c2ccccc2)cc(-c2ccccc2)n1`, which “activation” value is on record?
Answer: -10.1%

Question: Which “activation” value does the source give for `CCS(=O)(=O)c1nc(S(=O)(=O)c2ccc(C)cc2)c(N2CCC(O)CC2)s1` here?
Answer: 5.07%

Question: For `COc1ccc(C(C)=O)cc1Cn1cnc2c(cnn2C)c1=O`, which “activation” value is on record?
Answer: 3.6%

Question: For `O=C(Cn1cnc2sc(-c3ccccc3)cc2c1=O)NCCc1ccccc1`, which “activation” value is on record?
Answer: -15.1%

Question: For `O=C(Nc1cccc(Cl)c1)c1cnn2cccnc12`, which “activation” value is on record?
Answer: 20.9%

Question: With `COc1ccc(/C=N/NC(=O)Cn2cnc3ccccc3c2=O)cc1OC` as the compound, how does the “activation” value read?
Answer: 6.92%

Question: With `CCc1nc2ccc(C(=O)NCCCN(C)C)cn2c1N(C)Cc1ccc(OC)cc1` as the compound, how does the “activation” value read?
Answer: -1.71%

Question: Which “activation” value does the source give for `COc1ccc(C2=NN(C(=O)c3ccco3)C(c3ccco3)C2)cc1OC` (configuration not stated) here?
Answer: -1.59%

Question: For `O=C(CCn1ccc2cc(S(=O)(=O)N3CCCC3)ccc21)NCc1cccc(F)c1`, which “activation” value is on record?
Answer: -20.7%

Question: Which “activation” value does the source give for `Cc1cc(Cl)ccc1-c1nc(NCc2ccccc2)nc2ccsc12` here?
Answer: 13.2%

Question: Which “activation” value does the source give for `c1ccc(CNc2nc(Oc3ccncc3)c3sccc3n2)cc1` here?
Answer: -5.34%

Question: With `COc1ccc(C2C3CCCCC3(O)CCN2C(=O)c2cccs2)cc1` (configuration not stated) as the compound, how does the “activation” value read?
Answer: -6.6%

Question: With `CCn1c(SCc2cc(=O)[nH]c3ccccc23)nc2c1c(=O)n(C)c(=O)n2C` as the compound, how does the “activation” value read?
Answer: -0.85%

Question: Which “activation” value does the source give for `C=CCN(Cc1ccc(OC)c(OC)c1)C(=O)N1CCOCC1` here?
Answer: 5.63%

Question: With `S=C(NCc1ccccc1)Nc1ccc2cn[nH]c2c1` as the compound, how does the “activation” value read?
Answer: -12.7%

Question: Which “activation” value does the source give for `CCC(=O)Nc1nnc(Sc2ccc(N(C)C)cc2)s1` here?
Answer: -2.97%

Question: With `CCSc1nnc(NC(=O)c2csc(C)c2)s1` as the compound, how does the “activation” value read?
Answer: 3.32%

Question: With `CCOc1ccc(CCNC(=O)CCC(=O)c2cccs2)cc1OCC` as the compound, how does the “activation” value read?
Answer: -12.3%

Question: For `COCCn1c(=O)[nH]c2cc(C(=O)Nc3cc(OC)c(OC)c(OC)c3)ccc2c1=O`, which “activation” value is on record?
Answer: 8.32%

Question: Which “activation” value does the source give for `CCOC(=O)Cc1csc(NC(=O)c2ccc(OC)c(OC)c2)n1` here?
Answer: 6.38%

Question: For `COCCNC(=O)CCCn1c(=O)c2ccccc2n(Cc2ccccc2C#N)c1=O`, which “activation” value is on record?
Answer: -18.3%

Question: Which “activation” value does the source give for `COc1ccc(CCNS(=O)(=O)c2ccc(Cl)s2)cc1OC` here?
Answer: -2.93%

Question: Which “activation” value does the source give for `O=C(c1cc(-c2ccc(F)cc2)nc2ccccc12)N1CCN(C2CCS(=O)(=O)C2)CC1` (configuration not stated) here?
Answer: 0.694%

Question: With `O=C(Nc1ccc(C(=O)N2CCCC2)cc1)c1cccc(C(F)(F)F)c1` as the compound, how does the “activation” value read?
Answer: 6.96%

Question: For `CCOc1ccc(CCNC(=O)COc2cc(=O)n(C)c3ccccc23)cc1OCC`, which “activation” value is on record?
Answer: 16.5%

Question: For `O=S1(=O)c2ccccc2OC(COCc2ccccc2)CN1C1CC1` (configuration not stated), which “activation” value is on record?
Answer: 2.22%

Question: Which “activation” value does the source give for `CC(C)Oc1cccc(C(=O)C2CCCN(C(=O)CCc3cnn(C)c3)C2)c1` (configuration not stated) here?
Answer: -11.9%

Question: With `COc1ccc(-c2nnc3sc(-c4cccs4)nn23)cc1OC` as the compound, how does the “activation” value read?
Answer: -0.837%

Question: For `c1csc(-c2nc(NCC3CCCO3)c3ccccc3n2)c1` (configuration not stated), which “activation” value is on record?
Answer: 9.46%

Question: For `Cc1cc(NC(=O)COC(=O)c2oc3c(Cl)cccc3c2C)no1`, which “activation” value is on record?
Answer: -1.82%

Question: For `COc1cc(/C=N/Nc2cc(C)nc(NS(=O)(=O)c3ccc(C)cc3)n2)ccc1O`, which “activation” value is on record?
Answer: -9.01%

Question: With `CCOc1nc(NC(=O)NS(=O)(=O)Oc2ccccc2Cl)nc(-c2ccccc2)n1` as the compound, how does the “activation” value read?
Answer: -8.66%

Question: With `CCOc1ccccc1CNS(=O)(=O)c1cnc[nH]1` as the compound, how does the “activation” value read?
Answer: 0.89%
